Experimental findings from PubChem BioAssay are described below.

Activity calls are given as the source filed them.

Assay [1] can be described thus: small molecules captured by biotinylated probe aFSTL3 – biochemical, small-molecule microarray, fluorescence 635/667, stem cell growth factor project, primary screen (AID 1064).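 Further: measures binding of the biotinylated anti-FSTL3 antibody to printed compounds.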 The settings on record: higher = more signal.
Assay [2] can be described thus: binders from COS7 lysate, DM2A8 probe, primary screen, torsin A project, cell lysate, small-molecule microarray, fluorescence 635/667 (AID 1065). Conditions: higher = more signal, COS7 lysate expressing mutant human TOR1A.
Assay [3] can be described thus: small molecules captured by biotinylated probe aFGF2 – biochemical, small-molecule microarray, fluorescence 635/667, stem cell growth factor project, primary screen (AID 1067).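 Further: measures binding of biotinylated aFGF2 protein to printed compounds on slides; z-score merges feature fluorescence and signal-to-noise across triplicate slides.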 Conditions: higher = more signal.
A short description of assay [4]: small molecules captured by biotinylated probe aFGF10 – biochemical, small-molecule microarray, fluorescence 635/667, stem cell growth factor project, primary screen (AID 1071).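 Further: score merges 667 nm spot intensity and signal to noise from triplicate slides.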 The settings on record: higher = more signal.
In assay [5] the target is Neurogenic locus notch homolog protein 2 (Homo sapiens) (UniProt Q04721). Nature of the assay: small molecules binding Notch2 protein – biochemical, small-molecule microarray, 635 nm fluorescence, stem cell growth factors, primary screen (AID 1073). Conditions: higher = more signal.
Sequence of Neurogenic locus notch homolog protein 2 (Homo sapiens) (Q04721 whole entry, looked up, canonical isoform): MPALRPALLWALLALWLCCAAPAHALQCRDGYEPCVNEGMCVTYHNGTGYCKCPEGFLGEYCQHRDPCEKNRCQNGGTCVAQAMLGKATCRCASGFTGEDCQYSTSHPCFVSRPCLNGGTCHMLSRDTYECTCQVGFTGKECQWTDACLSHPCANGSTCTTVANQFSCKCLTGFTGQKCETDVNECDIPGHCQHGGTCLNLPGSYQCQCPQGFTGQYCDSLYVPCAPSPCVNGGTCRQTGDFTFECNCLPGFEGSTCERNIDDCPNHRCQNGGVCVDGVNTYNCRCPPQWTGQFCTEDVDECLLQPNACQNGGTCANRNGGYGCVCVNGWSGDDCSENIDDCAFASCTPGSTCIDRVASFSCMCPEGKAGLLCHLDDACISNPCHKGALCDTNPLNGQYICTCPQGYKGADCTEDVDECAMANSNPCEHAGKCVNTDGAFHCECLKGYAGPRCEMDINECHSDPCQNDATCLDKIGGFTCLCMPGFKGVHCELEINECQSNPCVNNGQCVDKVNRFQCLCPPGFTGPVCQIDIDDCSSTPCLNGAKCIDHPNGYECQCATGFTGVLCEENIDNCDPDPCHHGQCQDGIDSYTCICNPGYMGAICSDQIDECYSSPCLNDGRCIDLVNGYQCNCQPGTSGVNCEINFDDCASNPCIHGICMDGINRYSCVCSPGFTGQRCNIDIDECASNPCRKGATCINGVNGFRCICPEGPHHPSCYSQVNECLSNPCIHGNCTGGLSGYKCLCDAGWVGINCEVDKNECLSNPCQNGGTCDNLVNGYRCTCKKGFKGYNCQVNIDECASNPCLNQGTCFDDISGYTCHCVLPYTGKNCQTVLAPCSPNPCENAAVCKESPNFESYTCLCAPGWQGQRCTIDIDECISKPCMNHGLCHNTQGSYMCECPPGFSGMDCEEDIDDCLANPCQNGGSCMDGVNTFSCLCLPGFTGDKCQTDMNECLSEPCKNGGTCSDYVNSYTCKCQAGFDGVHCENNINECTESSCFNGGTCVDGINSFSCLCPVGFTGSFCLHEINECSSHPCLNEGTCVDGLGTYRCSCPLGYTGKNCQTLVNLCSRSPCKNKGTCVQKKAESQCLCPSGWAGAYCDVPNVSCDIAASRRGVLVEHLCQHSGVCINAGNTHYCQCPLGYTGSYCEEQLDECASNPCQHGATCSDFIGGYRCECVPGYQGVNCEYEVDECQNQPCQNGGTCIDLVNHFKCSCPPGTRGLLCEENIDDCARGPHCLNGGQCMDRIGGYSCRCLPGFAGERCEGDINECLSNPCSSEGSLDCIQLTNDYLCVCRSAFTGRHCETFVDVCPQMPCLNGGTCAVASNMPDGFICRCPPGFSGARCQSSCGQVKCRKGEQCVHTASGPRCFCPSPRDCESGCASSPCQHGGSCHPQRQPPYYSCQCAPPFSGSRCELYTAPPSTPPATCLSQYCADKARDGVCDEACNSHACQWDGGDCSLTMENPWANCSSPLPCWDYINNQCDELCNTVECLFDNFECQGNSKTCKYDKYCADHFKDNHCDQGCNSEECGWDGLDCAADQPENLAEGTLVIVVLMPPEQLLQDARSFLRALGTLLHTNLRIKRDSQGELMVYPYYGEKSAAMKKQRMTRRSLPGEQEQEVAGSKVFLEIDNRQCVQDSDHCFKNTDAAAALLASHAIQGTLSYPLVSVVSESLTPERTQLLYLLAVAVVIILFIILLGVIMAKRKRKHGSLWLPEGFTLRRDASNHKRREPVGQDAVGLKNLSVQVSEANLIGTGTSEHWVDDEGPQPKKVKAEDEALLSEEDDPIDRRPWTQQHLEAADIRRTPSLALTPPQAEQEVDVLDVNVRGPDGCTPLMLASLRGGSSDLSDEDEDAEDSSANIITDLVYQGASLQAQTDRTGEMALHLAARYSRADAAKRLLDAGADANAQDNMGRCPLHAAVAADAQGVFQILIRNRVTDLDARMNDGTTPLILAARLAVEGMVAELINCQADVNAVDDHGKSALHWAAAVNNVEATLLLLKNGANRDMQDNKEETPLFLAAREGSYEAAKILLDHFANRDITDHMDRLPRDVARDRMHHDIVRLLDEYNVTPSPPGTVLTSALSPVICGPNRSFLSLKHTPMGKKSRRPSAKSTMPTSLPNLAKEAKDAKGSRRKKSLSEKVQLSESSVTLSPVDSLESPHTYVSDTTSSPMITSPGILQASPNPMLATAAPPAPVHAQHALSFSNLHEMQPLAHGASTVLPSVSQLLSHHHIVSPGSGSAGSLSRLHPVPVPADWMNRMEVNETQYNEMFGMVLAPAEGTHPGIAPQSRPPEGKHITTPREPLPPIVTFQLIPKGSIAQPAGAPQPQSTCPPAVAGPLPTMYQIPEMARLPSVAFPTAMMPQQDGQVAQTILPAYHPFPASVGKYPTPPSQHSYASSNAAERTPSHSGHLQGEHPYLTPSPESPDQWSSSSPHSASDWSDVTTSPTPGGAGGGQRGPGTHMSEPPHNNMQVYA
For assay [6], the target named is Pro-neuregulin-1, membrane-bound isoform (Homo sapiens) (UniProt Q02297). Nature of the assay: small molecules binding neuregulin-1 protein – biochemical, small-molecule microarray, fluorescence 635/667, psychiatric disease protein project, primary screen (AID 1075).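 Further: score combines 667 nm spot fluorescence with signal to noise.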 The settings on record: NRG1 binding, 635 nm fluorescence, higher = more signal.
Sequence of Pro-neuregulin-1, membrane-bound isoform (Homo sapiens) (Q02297 whole entry, looked up, the tested form may be a part, canonical isoform): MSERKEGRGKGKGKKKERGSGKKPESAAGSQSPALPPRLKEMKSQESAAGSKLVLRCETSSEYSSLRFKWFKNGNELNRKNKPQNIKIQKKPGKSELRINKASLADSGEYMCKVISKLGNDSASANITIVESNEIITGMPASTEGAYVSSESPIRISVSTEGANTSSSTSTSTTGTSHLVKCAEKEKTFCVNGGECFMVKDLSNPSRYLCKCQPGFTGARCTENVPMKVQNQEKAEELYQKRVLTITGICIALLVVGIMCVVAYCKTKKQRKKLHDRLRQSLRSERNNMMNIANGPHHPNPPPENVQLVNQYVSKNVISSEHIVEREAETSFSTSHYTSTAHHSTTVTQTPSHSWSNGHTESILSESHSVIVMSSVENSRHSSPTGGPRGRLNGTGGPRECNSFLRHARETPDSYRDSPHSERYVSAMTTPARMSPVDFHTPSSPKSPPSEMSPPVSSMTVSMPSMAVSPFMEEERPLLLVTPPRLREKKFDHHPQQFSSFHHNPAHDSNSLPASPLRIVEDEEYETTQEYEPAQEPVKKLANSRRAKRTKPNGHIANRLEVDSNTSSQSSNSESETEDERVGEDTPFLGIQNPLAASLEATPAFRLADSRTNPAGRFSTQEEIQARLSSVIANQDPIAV
In assay [7] the test system is Neuregulin-1 EGF-like domain. The assay is described as follows: small molecules binding NRG1 EGF domain – biochemical, small-molecule microarray, 635 nm fluorescence, primary screen (AID 1081).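 Further: binding of the protein to compounds printed on small-molecule microarray slides.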 Conditions: higher = more signal.
Assay [8] can be described thus: FRG1 expression reporter modulators in myotubes – cell-based, C2C12 myotubes, firefly/Renilla luciferase, luminescence, FRG1 inhibition for FSHD, primary screen (AID 1084). The settings on record: FRG1 promoter luciferase, higher = more signal, called active from +8 up or from −8 down.
Assay [9] is described as follows: small molecules captured by biotinylated probe aFST – biochemical, small-molecule microarray, fluorescence 635/667, stem cell growth factor project, primary screen (AID 1086).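 Further: score merges 667 nm fluorescence with signal-to-noise of each printed compound spot.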 The settings on record: higher = more signal.
The nature of assay [10]: binders of probe aHhip on microarray, primary screen, stem cell growth factor project, biochemical, small-molecule microarray, fluorescence 635/667 (AID 1087).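 Further: score merges spot fluorescence at 667nm with spot signal to noise ratio.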 Conditions: higher = more signal.
Assay [11] relates to PRMT1 (protein arginine N-methyltransferase 1). The assay is described as follows: small molecules binding arginine methyltransferase PRMT1 – biochemical, small-molecule microarray, 635 nm fluorescence, primary screen (AID 1088).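 Further: binding of Prmt1 protein to compounds spotted on small-molecule microarray slides.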 Conditions: higher = more signal.
Assay [12] can be described thus: growth effects on S. cerevisiae YJM789 – YJM789 clinical isolate, OD600, 24 h, basal, primary screen (AID 1089).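 Further: growth of clinical yeast isolate S. cerevisiae YJM 789 seeded 1000 cells per well; test concentration not given here.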 The settings on record: higher = more signal, called active from +8 up or from −8 down.
A short description of assay [13]: S. pombe growth modifiers, basal conditions – strain 972, OD600, 24 h, no modulator, primary screen (AID 1090).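 Further: basal condition with compound alone and no growth modifier present; test concentration not given here.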 Conditions: S. pombe 972 growth, higher = more signal, called active from +8 up or from −8 down.
Assay [14] in a line: budding yeast growth modifiers under rapamycin – strain BY4716, OD600, 96 h, primary screen (AID 1091). Further: test concentration not given here. The settings on record: S. cerevisiae BY4716 + rapamycin, higher = more signal, called active from +8 up or from −8 down.
The target in assay [15] is Torsin-1A-interacting protein 2 (Homo sapiens) (UniProt Q8NFQ8). The assay is described as follows: small molecules binding lysate-expressed LULL1 – cell lysate, human LULL1 lysate, 635/667 nm fluorescence, primary screen (AID 1092).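 Further: probe is lysate of COS7 cells overexpressing human LULL1; score merges per-feature 667 nm fluorescence with signal-to-noise.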 Conditions: small-molecule microarray, hLULL1 lysate binding, 635 nm fluorescence; higher = more signal.
Sequence of Torsin-1A-interacting protein 2 (Homo sapiens) (Q8NFQ8 whole entry, looked up): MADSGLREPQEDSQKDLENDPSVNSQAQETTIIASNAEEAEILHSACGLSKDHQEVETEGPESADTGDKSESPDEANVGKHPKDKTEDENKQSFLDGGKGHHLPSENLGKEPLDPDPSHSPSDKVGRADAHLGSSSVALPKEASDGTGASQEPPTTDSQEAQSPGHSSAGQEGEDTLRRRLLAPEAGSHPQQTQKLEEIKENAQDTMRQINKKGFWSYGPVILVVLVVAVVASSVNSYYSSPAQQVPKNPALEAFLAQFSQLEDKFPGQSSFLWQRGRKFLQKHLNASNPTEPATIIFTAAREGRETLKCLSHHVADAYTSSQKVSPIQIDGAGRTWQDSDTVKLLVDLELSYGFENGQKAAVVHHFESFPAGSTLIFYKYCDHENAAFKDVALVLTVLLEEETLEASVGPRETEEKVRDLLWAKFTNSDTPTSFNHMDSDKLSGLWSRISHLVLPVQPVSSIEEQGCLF
Assay [16] is described as follows: optical density change of DRC41 E. coli – strain DRC41, OD650, 24 h, E. coli filamentation project, primary screen (AID 1093).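 Further: MC1000 strain lacking acrAB efflux and sulA so SOS filamentation is blocked; test concentration not given here.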 Conditions: E. coli DRC41 growth, higher = more signal, called active from +8 up or from −8 down.
The nature of assay [17]: probe aLefty2 binding to arrayed compounds – biochemical, biotinylated probe, 635/667 nm fluorescence, primary screen (AID 1094).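 Further: score merges spot fluorescence near 667 nm with spot signal-to-noise ratio.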 The settings on record: small-molecule microarray, higher = more signal.
Assay [18] concerns Noggin (protein binding on small-molecule microarray). The assay is described as follows: small molecules binding Noggin protein – biochemical, 635/667 nm fluorescence, primary screen (AID 1095).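 Further: score merges 667 nm feature fluorescence with signal to noise over triplicate slides.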 Conditions: 635 nm fluorescence, higher = more signal.
Assay [19] deals with Neurogenic locus notch homolog protein 3 (Homo sapiens) (UniProt Q9UM47). Nature of the assay: small molecules binding NOTCH3 protein – biochemical, 635/667 nm fluorescence, primary screen (AID 1096). Conditions: small-molecule microarray, 635 nm fluorescence, higher = more signal.
The nature of assay [20]: probe aEGFR binding to arrayed compounds – biochemical, biotinylated probe, 635/667 nm fluorescence, primary screen (AID 1097).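 Further: probe is a biotinylated anti-EGFR antibody binding compounds printed on slides; score combines fluorescence near 667 nm and signal to noise of each spot.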 The settings on record: small-molecule microarray, higher = more signal.

As to `Cc1ccc(S[C@]2(C(=O)O)CC(=O)N(Cc3ccccc3C(F)(F)F)[C@@H]2c2ccc(CO)cc2I)cc1`, the composite z-score in assay [1] was -0.0699; in [2], 0.979; in assay [3] it was -0.1; in assay [4], -0.0146; in assay [5], -1.23; in assay [6] it was 0.695. Moreover, the composite z-score in [7] was 0.559; in [9], -0.387; in assay [10], -0.334; in [11], 0.471; in assay [15] it was 1.65; in assay [17], -0.205. Besides, the composite z-score in assay [18] was -0.571; in [19], -1.02; in [20], -0.213. The z-score in assay [8] was 0.371 (inactive); in assay [12] it was -1.73 (inactive); in assay [13] it was -2.36 (inactive); in assay [14] it was 0.695 (inactive); in assay [16] it was -1.11 (inactive).

In the case of `CN(C)C(=O)[C@]1(Cc2ccccc2)N=C(c2ccc(OCCCO)cc2)O[C@@H]1c1ccccc1N=[N+]=[N-]`, the composite z-score in assay [1] amounted to 0.303; in assay [2], 0.746; in [3], 0.0797; in assay [4] it was 0.618; in assay [5] it was 1.33; in [6], 1.56. Moreover, the composite z-score was determined as 1.13 in [7]; 0.532 in assay [9]; 0.0749 in [10]; 1.56 in assay [11]; 2.84 in [15]; 0.141 in assay [17]. The composite z-score came out at 1.35 in [18], 1.12 in assay [19] and 0.438 in assay [20]. For the same compound, the z-score in assay [8] is 0.336 (inactive); in assay [12] it was -0.305 (inactive); in assay [13] it was -0.655 (inactive); in assay [14], 1.06 (inactive); in assay [16] it was 0.841 (inactive).

Turning to `CCCCC(=C=CC[C@@H](O)c1cccc(OCCO)c1)C[C@@H](O)c1ccccn1`, the composite z-score in [1] is -0.528; in assay [2], 0.775; in assay [3], -0.0771; in assay [4], 0.702; in assay [5], 0.0548; in assay [6] it was 0.23. The composite z-score is 1.12 in [7]; 0.381 in assay [9]; -0.0618 in assay [10]; 1.55 in [11]; 2.07 in assay [15]; -0.207 in assay [17]. In addition, the values for the composite z-score in [18], in assay [19] and in assay [20] were 1.46, 1.01 and -0.099, respectively. The z-score is 1.36 (inactive) in assay [8]; -0.937 (inactive) in assay [12]; -0.606 (inactive) in assay [13]; -0.725 (inactive) in assay [14]; 0.149 (inactive) in assay [16].

Turning to `[N-]=[N+]=NCc1ccccc1[C@@H]1OC(c2ccc(OCCCO)cc2)=N[C@]1(CCS(=O)(=O)c1ccccc1)C(=O)N1CCOCC1`, the composite z-score was determined as 0.788 in assay [1]; 1.17 in [2]; 0.0332 in assay [3]; 0.89 in [4]; 1.64 in assay [5]; 1.48 in [6]. Moreover, the composite z-score in assay [7] was 1.29; in assay [9], 1.25; in [10], -0.0296; in assay [11] it was 1.54; in assay [15] it was 3.24; in assay [17], 0.456. For the same compound, the composite z-score in [18] was 0.256; in [19], 1.07; in assay [20], 0.256. Also, the z-score in assay [8] is 0.291 (inactive); in assay [12] it was -0.401 (inactive); in assay [13], 0.144 (inactive); in [14], 0.971 (inactive); in assay [16], 1.7 (inactive).

As to `O=C(CS)NCCCCCNC(=O)[C@H]1C[C@H]2C(=O)NCC(=O)N2[C@H]1c1ccc(O)cc1`, the composite z-score in [1] is 0.205; in [2], 0.354; in assay [3], -0.159; in assay [4] it was -0.583; in assay [5], -1.4; in assay [6], -0.83. Moreover, the composite z-score in [7] was -0.0307; in assay [9], -0.753; in [10], -0.204; in assay [11], -0.313; in [15], -1.29; in [17], -0.179. The figures for the composite z-score in assay [18], in assay [19] and in assay [20] were -0.177, -0.905 and -0.132, respectively. Further, the z-score was 1.41 (inactive) in [8]; -2.76 (inactive) in [12]; 1.02 (inactive) in [13]; -1.11 (inactive) in assay [14]; 0.77 (inactive) in [16].

Turning to `C=C(CCCC)/C(=C/C[C@@H](OC(C)=O)c1cccc(OCCO)c1)c1cnc2ccccc2c1`, the composite z-score was -0.0295 in assay [1]; 0.314 in assay [2]; -0.0015 in assay [3]; 0.0122 in assay [4]; 0.249 in assay [5]; 0.122 in assay [6]. Further, the composite z-score is 0.274 in assay [7]; 0.219 in assay [9]; 0.235 in assay [10]; 1.29 in assay [11]; 0.268 in assay [15]; -0.194 in [17]. In addition, the figures for the composite z-score in [18], in assay [19] and in assay [20] were 1.73, 0.86 and -0.0828, respectively. The z-score in [8] was -0.269 (inactive); in assay [12] it was 0.0358 (inactive); in [13], -0.328 (inactive); in [14], 0.142 (inactive); in assay [16], 1.24 (inactive).

`C=C(CCCC)/C(=C/C[C@H](OC(C)=O)c1ccc(OCCO)cc1)c1cnc2ccccc2c1`: the composite z-score in [1] was -0.173; in assay [2], 0.641; in assay [3], -0.115; in [4] it was 0.372; in assay [5], 1.21; in assay [6], 1.32. Besides, the composite z-score in [7] is 1.18; in assay [9], 0.703; in assay [10], -0.0672; in [11], 1.53; in assay [15], 1.92; in [17], -0.138. For the same compound, the composite z-score in [18] was 1.04; in assay [19], 0.727; in assay [20], -0.0824. For the same compound, the z-score in [8] was -0.851 (inactive); in [12] it was -1.1 (inactive); in assay [13] it was -1.83 (inactive); in assay [14] it was -0.434 (inactive); in assay [16] it was 1 (inactive).

`COC(=O)[C@]1(CCC(=O)OC(C)(C)C)N=C(c2ccc(OCCCO)cc2)O[C@@H]1c1ccccc1`: the composite z-score was 1.11 in [1]; -0.522 in [2]; 0.0679 in assay [3]; -0.87 in [4]; -0.668 in assay [5]; 0.791 in assay [6]. Further, the composite z-score in assay [7] was 1.14; in assay [9], -0.159; in [10], -0.233; in [11], 1.14; in assay [15], 1.4; in assay [17] it was 0.289. In addition, the composite z-score is -0.499 in assay [18], 0.0628 in assay [19] and -0.0689 in assay [20]. For the same compound, the z-score is -2.62 (inactive) in [8]; -0.401 (inactive) in assay [12]; -1.72 (inactive) in assay [13]; 1.97 (inactive) in assay [14]; 2.85 (inactive) in assay [16].

Consider `CCCC=C(CCC)[C@@H](NC(=O)OCC(C)C)c1ccccc1`, for which the composite z-score in assay [1] was 1.28; in assay [2], -0.122; in assay [3], 0.685; in assay [4], 0.444; in assay [5] it was 1.33; in assay [6], -0.111. The composite z-score in [7] is 0.762; in assay [9] it was 2.06; in assay [10], 0.152; in assay [11], 0.934; in assay [15] it was 2.01; in [17] it was 0.678. Moreover, the results for the composite z-score in assay [18], in assay [19] and in [20] were 1.11, 1.12 and 0.548, respectively. Moreover, the z-score was 2.06 (inactive) in [8]; 0.69 (inactive) in assay [12]; -0.623 (inactive) in [13]; 1.94 (inactive) in assay [14]; -1.68 (inactive) in [16].

As to `CC(=O)Nc1cc(Br)ccc1C(=O)NCc1ccccc1`, the composite z-score in assay [1] is -0.16; in assay [2] it was -0.0459; in assay [3] it was 0.0213; in [4], -0.0284; in assay [5] it was 0.359; in [6], 0.685. In addition, the composite z-score is 1.23 in assay [7]; -0.0314 in [9]; -0.226 in [10]; 0.717 in [11]; 2.06 in [15]; -0.0778 in assay [17]. The values for the composite z-score in [18], in assay [19] and in [20] were -0.0557, 0.199 and -0.111, respectively. The z-score was 0.0163 (inactive) in assay [8]; -1.76 (inactive) in [12]; -6.28 (inactive) in assay [13]; -1.98 (inactive) in assay [14]; 0.0591 (inactive) in [16].
